# Test results from publication PMC7862700, “An all-to-all approach to the identification of sequence-specific readers for epigenetic DNA modifications on cytosine”.
# Assays:
# Experiment in all cases: DAPPL (digital affinity profiling via proximity ligation, sequencing); 10 mM Tris-HCl pH 7.5, 50 mM NaCl, 1 mM DTT, 4% glycerol, room temperature, 30 min; GST-TFs on glutathione beads, 16-mer random dsDNA library, 0.1% formaldehyde crosslink after washing; high values mean tight binding
# FLI1 = target: T1, FLI1 (Homo sapiens, UniProt Q01543 1-452); settings: protein: recombinant; tags: N-terminal GST; dsDNA, one strand shown
# T1 sequence: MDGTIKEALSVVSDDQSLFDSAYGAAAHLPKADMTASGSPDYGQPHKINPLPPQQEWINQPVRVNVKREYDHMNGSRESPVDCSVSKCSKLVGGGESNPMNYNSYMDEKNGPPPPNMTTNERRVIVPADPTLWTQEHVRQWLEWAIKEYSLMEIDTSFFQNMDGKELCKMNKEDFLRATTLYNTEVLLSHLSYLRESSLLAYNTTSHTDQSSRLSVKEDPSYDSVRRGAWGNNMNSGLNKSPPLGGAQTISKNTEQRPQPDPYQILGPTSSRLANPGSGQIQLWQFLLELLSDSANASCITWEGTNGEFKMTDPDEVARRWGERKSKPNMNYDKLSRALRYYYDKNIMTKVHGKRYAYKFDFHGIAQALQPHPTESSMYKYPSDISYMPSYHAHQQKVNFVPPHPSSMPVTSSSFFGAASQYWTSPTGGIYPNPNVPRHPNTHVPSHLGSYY
# Procedure, shortened: (§1)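 After expression in yeast as GST fusions, human transcription factors were bound to glutathione beads, DNA-barcoded and mixed with a tag-only sample. The pools were incubated with 200 nmole of a 16-mer random double-stranded DNA library in Tris/NaCl/DTT/glycerol buffer (30 min, room temperature), washed and crosslinked with 0.1% formaldehyde. Proximity ligation with BsaI/T4 ligase ran for 1 h at 37 °C, before PCR amplification and sequencing on an Illumina NextSeq500. Binding signal is a hexamer's read frequency for a factor divided by its frequency for the tag-only sample.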
# ELK1 = target: T2, ELK1 (Homo sapiens, UniProt P19419 1-428); settings: protein: recombinant; tags: N-terminal GST; dsDNA, one strand shown
# T2 sequence: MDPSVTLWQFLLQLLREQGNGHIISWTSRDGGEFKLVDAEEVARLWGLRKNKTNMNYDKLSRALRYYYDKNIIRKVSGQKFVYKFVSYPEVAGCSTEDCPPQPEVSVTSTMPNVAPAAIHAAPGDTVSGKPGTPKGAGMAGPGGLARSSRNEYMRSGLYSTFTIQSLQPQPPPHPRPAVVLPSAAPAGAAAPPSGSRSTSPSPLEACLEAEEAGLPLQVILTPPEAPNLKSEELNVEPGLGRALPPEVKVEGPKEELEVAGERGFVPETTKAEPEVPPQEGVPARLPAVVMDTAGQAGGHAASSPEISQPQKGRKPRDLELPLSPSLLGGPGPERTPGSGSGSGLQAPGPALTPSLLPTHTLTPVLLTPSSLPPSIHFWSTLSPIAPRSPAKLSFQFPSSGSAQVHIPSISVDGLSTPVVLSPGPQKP
# Procedure, shortened: as §1
# GABPA = target: T3, GABPA (Homo sapiens, UniProt Q06546 1-454); settings: protein: recombinant; tags: N-terminal GST; dsDNA, one strand shown
# T3 sequence: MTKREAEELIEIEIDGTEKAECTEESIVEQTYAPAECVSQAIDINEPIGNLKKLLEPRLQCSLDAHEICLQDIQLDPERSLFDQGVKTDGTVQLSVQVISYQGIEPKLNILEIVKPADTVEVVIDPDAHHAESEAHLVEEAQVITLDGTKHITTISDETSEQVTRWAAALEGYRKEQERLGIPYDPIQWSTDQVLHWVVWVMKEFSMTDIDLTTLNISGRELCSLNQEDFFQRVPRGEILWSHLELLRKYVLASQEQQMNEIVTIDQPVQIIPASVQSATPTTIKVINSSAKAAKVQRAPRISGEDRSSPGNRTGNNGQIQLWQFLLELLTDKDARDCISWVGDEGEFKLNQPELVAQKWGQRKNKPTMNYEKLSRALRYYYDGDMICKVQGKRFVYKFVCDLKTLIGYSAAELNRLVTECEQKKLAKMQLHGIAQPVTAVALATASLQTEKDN
# Procedure, shortened: as §1
# ERG = target: T4, ERG (Homo sapiens, UniProt P11308 1-479); settings: protein: recombinant; tags: N-terminal GST; dsDNA, one strand shown
# T4 sequence: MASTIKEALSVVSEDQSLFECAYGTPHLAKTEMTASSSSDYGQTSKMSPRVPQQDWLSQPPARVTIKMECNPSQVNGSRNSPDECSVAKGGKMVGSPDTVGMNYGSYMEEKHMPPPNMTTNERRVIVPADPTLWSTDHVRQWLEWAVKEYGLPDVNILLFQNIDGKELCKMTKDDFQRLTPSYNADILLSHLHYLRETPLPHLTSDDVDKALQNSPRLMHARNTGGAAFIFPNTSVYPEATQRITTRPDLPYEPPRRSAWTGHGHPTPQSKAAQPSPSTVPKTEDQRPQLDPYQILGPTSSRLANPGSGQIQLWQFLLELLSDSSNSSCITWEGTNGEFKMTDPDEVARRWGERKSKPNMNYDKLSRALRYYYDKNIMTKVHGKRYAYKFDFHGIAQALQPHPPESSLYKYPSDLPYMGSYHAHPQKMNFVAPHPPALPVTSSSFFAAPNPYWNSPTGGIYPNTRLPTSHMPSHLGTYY
# Procedure, shortened: as §1
# ELF1 = ELF1 (Homo sapiens, UniProt P32519 1-619); settings: protein: recombinant; tags: N-terminal GST; dsDNA, one strand shown
# Chain of ELF1 (P32519 whole entry): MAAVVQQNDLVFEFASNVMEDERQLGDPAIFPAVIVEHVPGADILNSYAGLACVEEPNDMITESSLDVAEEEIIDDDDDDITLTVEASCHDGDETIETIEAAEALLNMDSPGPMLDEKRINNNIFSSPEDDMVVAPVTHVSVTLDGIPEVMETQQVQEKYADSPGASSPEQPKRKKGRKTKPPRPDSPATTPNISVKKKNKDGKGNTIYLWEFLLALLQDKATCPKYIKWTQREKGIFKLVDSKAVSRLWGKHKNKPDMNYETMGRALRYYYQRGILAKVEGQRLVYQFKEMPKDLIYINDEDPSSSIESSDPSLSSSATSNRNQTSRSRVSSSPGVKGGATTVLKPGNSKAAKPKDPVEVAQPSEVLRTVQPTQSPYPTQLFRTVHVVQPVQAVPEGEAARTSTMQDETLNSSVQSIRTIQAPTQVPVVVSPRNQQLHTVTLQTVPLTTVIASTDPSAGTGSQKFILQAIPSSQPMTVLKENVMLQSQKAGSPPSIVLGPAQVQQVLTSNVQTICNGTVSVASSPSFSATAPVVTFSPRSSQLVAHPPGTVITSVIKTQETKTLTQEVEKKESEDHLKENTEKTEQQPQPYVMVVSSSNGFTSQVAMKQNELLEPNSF
# Procedure, shortened: as §1
# EHF = target: T5, EHF (Homo sapiens, UniProt Q9NZC4 1-300); settings: protein: recombinant; tags: N-terminal GST; dsDNA, one strand shown
# T5 sequence: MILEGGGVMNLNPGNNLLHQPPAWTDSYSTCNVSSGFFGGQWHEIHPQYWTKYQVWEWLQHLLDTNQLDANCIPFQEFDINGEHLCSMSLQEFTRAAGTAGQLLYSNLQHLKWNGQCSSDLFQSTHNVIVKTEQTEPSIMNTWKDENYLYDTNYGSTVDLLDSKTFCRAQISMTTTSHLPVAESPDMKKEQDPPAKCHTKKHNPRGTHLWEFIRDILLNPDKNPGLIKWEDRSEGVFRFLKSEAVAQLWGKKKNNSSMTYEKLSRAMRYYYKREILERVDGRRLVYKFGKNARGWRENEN
# Procedure, shortened: as §1
# SPI1 = SPI1 (Homo sapiens, UniProt P17947 1-270); settings: protein: recombinant; tags: N-terminal GST; dsDNA, one strand shown
# Procedure, shortened: as §1
# SPIB = SPIB (Homo sapiens, UniProt Q01892 1-262); settings: protein: recombinant; tags: N-terminal GST; dsDNA, one strand shown
# Chain of SPIB (Q01892 whole entry): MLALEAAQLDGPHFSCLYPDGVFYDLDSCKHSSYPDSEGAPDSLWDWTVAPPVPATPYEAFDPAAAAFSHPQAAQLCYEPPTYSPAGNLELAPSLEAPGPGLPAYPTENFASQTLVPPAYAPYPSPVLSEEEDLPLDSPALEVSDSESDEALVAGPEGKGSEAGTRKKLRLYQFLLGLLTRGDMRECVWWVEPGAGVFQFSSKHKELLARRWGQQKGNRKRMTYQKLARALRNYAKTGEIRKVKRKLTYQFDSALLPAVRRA
# Procedure, shortened: as §1
# ELK3 = target: T6, ELK3 (Homo sapiens, UniProt P41970 1-407); settings: protein: recombinant; tags: N-terminal GST; dsDNA, one strand shown
# T6 sequence: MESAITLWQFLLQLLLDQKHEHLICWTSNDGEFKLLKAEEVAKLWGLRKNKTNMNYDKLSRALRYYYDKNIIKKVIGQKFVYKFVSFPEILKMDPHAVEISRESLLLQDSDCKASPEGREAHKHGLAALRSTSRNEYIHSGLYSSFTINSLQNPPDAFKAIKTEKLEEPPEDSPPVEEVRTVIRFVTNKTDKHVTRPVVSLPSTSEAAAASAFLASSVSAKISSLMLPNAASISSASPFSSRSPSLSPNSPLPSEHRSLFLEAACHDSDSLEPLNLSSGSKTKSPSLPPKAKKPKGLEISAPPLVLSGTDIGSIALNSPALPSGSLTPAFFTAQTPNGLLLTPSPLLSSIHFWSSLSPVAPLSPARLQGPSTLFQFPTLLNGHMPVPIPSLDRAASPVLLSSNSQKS
# Procedure, shortened: as §1
# FEV = target: T7, FEV (Homo sapiens, UniProt Q99581 1-238); settings: protein: recombinant; tags: N-terminal GST; dsDNA, one strand shown
# T7 sequence: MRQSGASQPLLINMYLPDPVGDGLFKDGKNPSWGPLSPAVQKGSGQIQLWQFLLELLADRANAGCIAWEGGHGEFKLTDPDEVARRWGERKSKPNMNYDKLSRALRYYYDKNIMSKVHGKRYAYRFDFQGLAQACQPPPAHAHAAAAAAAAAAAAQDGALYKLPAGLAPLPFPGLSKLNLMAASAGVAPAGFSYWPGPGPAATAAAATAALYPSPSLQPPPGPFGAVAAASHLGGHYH
# Procedure, shortened: as §1
# ETV5 = ETV5 (Homo sapiens, UniProt P41161 1-510); settings: protein: recombinant; tags: N-terminal GST; dsDNA, one strand shown
# Chain of ETV5 (P41161 whole entry): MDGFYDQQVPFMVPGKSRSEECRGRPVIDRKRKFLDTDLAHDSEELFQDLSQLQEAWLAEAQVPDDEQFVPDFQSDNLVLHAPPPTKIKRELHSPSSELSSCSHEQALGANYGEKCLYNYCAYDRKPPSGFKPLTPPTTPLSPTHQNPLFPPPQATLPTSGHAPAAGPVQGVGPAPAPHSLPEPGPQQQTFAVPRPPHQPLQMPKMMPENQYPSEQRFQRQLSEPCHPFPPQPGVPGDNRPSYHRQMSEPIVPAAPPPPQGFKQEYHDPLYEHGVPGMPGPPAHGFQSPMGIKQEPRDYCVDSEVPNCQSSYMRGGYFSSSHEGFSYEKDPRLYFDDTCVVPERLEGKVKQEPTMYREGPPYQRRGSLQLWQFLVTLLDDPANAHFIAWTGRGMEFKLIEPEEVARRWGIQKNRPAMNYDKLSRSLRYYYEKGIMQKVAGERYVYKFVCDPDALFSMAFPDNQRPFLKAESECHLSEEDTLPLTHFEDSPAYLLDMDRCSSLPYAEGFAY
# Procedure, shortened: as §1
# HSF1 = HSF1 (Homo sapiens, UniProt Q00613 1-529); settings: protein: recombinant; tags: N-terminal GST; chain copies: 3; dsDNA, one strand shown
# Chain of HSF1 (Q00613 whole entry): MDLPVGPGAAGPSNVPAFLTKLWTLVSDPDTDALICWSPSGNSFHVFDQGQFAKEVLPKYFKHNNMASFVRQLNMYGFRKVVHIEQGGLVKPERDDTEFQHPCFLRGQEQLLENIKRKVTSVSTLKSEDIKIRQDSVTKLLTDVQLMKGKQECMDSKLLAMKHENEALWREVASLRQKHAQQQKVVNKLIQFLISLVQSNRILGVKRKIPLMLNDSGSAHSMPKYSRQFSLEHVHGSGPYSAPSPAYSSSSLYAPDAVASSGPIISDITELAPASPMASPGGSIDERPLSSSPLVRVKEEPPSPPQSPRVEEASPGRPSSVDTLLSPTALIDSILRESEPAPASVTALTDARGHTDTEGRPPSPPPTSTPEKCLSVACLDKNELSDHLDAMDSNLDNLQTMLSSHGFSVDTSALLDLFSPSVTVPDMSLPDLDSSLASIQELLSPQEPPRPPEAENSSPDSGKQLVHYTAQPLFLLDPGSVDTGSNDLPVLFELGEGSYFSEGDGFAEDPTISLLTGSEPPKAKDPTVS
# Procedure, shortened: as §1
# SPIC = target: T8, SPIC (Homo sapiens, UniProt Q8N5J4 1-248); settings: protein: recombinant; tags: N-terminal GST; dsDNA, one strand shown
# T8 sequence: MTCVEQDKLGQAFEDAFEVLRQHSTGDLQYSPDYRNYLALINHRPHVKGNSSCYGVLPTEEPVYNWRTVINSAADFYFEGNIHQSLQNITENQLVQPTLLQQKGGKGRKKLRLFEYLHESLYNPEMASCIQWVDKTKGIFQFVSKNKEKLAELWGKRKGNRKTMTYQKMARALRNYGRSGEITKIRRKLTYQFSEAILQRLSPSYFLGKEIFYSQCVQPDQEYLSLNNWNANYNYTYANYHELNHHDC
# Procedure, shortened: as §1
# ELF4 = ELF4 (Homo sapiens, UniProt Q99607 1-663); settings: protein: recombinant; tags: N-terminal GST; dsDNA, one strand shown
# Chain of ELF4 (Q99607 whole entry): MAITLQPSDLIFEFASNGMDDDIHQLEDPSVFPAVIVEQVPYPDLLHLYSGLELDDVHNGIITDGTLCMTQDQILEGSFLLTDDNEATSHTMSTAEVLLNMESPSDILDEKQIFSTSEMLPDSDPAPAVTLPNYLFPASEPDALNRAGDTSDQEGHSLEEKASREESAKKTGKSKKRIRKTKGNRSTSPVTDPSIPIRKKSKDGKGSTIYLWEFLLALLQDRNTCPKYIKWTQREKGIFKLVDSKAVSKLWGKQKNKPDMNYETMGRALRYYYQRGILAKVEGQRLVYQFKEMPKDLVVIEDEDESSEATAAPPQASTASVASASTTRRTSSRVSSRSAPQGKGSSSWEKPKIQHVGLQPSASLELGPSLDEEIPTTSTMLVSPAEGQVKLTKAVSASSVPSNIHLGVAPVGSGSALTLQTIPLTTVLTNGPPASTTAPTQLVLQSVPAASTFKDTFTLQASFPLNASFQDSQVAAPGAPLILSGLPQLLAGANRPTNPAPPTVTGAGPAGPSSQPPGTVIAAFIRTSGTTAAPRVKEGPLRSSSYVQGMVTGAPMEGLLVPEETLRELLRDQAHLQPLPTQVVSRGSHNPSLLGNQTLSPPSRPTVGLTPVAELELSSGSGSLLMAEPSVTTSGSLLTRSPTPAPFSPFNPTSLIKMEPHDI
# Procedure, shortened: as §1
# ELK4 = target: T9, ELK4 (Homo sapiens, UniProt P28324-2 1-405); settings: protein: recombinant; tags: N-terminal GST; dsDNA, one strand shown
# T9 sequence: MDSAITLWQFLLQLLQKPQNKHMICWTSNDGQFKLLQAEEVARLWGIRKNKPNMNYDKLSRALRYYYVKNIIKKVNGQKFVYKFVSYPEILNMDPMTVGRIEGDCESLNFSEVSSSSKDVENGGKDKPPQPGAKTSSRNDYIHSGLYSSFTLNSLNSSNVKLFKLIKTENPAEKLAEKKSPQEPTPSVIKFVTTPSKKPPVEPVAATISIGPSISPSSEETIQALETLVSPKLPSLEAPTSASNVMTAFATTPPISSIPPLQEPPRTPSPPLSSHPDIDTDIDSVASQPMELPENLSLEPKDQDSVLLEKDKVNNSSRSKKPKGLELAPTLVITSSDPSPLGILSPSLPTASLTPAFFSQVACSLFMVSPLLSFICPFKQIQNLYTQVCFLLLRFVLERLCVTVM
# Procedure, shortened: as §1
# ETV2 = target: T10, ETV2 (Homo sapiens, UniProt O00321 1-342); settings: protein: recombinant; tags: N-terminal GST; dsDNA, one strand shown
# T10 sequence: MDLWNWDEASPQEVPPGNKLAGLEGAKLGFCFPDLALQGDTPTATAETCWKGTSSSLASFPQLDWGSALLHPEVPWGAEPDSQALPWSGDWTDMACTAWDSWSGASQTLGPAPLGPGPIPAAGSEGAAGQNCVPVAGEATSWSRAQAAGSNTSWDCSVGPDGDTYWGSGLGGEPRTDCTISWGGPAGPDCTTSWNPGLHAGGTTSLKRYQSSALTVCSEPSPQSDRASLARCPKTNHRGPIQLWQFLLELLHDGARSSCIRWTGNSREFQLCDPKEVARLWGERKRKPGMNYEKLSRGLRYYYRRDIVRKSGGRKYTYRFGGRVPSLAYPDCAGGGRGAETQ
# Procedure, shortened: as §1
# ELF3 = target: T11, ELF3 (Homo sapiens, UniProt P78545 1-371); settings: protein: recombinant; tags: N-terminal GST; dsDNA, one strand shown
# T11 sequence: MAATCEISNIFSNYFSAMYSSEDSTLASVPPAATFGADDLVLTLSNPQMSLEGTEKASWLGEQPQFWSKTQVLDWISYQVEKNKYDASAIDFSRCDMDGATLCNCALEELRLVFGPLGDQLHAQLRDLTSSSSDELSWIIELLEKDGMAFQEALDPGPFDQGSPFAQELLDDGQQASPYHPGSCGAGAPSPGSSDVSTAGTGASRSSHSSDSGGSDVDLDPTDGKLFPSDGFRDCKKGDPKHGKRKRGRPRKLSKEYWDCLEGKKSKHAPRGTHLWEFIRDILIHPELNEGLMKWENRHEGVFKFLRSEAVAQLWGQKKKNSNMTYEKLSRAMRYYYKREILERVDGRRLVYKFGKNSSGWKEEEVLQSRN
# Procedure, shortened: as §1
# ETV1 = ETV1 (Homo sapiens, UniProt P50549 1-477); settings: protein: recombinant; tags: N-terminal GST; dsDNA, one strand shown
# Chain of ETV1 (P50549 whole entry): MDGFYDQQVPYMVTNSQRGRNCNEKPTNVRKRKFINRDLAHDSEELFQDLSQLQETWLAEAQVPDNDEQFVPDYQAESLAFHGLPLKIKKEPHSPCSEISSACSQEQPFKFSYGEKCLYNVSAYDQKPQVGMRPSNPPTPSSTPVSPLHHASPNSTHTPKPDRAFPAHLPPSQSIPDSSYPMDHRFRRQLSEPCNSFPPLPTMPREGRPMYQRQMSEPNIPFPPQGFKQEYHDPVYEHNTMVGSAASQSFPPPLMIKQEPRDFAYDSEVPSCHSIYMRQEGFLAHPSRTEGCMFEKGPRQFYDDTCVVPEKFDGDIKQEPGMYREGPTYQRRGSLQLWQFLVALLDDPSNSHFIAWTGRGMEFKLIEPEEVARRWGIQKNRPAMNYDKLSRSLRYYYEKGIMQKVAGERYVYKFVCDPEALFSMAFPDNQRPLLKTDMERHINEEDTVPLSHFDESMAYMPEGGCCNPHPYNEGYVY
# Procedure, shortened: as §1
sequence,measurement,setting,value
TCGTAC,binding signal,FLI1,"1.13 fold enrichment (6-mer frequency, TF over GST control)"
same,binding signal,ELK1,"1.13 fold enrichment (6-mer frequency, TF over GST control)"
same,binding signal,GABPA,"1.18 fold enrichment (6-mer frequency, TF over GST control)"
same,binding signal,ERG,"1.06 fold enrichment (6-mer frequency, TF over GST control)"
same,binding signal,ELF1,"1.14 fold enrichment (6-mer frequency, TF over GST control)"
same,binding signal,EHF,"1.14 fold enrichment (6-mer frequency, TF over GST control)"
same,binding signal,SPI1,"1.06 fold enrichment (6-mer frequency, TF over GST control)"
same,binding signal,SPIB,"1.04 fold enrichment (6-mer frequency, TF over GST control)"
same,binding signal,ELK3,"1.11 fold enrichment (6-mer frequency, TF over GST control)"
same,binding signal,FEV,"1.13 fold enrichment (6-mer frequency, TF over GST control)"
same,binding signal,ETV5,"1.13 fold enrichment (6-mer frequency, TF over GST control)"
same,binding signal,HSF1,"1.06 fold enrichment (6-mer frequency, TF over GST control)"
same,binding signal,SPIC,"1.09 fold enrichment (6-mer frequency, TF over GST control)"
same,binding signal,ELF4,"1.14 fold enrichment (6-mer frequency, TF over GST control)"
same,binding signal,ELK4,"1.03 fold enrichment (6-mer frequency, TF over GST control)"
same,binding signal,ETV2,"1.22 fold enrichment (6-mer frequency, TF over GST control)"
same,binding signal,ELF3,"1.22 fold enrichment (6-mer frequency, TF over GST control)"
same,binding signal,ETV1,"1.18 fold enrichment (6-mer frequency, TF over GST control)"
